Results reported in PubChem BioAssay (NCATS).
Values joined by “and” are separate entries in the source; they are usually repeats but may differ in a detail not shown here. Equal entries are not always repeated. Inconclusive results are not listed. A call without a number means that no potency is given here. Active and inactive are the calls of the source. Calls follow the shape of the dose curve; as a rule, active = well fitted cell-killing curve with a large enough effect; inconclusive = small, poorly fitted or top-dose-only effect, or effect the other way; inactive = no such curve, though single readings can be large or run the other way.

test: Quantitative High-Throughput drug screen in 47 multiple myeloma cell lines against the NCATS MIPE library collection: PCM6_Riken cell viability assay (AID 1919870); conditions: CellTiter-Glo ATP, 48 h; series mostly up to 45.8 µM; also: nearly all actives have a fitted effect of over 30% in size
Description: PI: Beverly A. Mock Ph.D.
Laboratory of Cancer Biology and Genetics,
Center for Cancer Research, National Cancer Institute,
National Institute of Health, Bethesda, Maryland
Drug resistance and disease progression are common in multiple myeloma (MM) patients, underscoring the need for new therapeutic combinations. […] We hypothesized that effective combinations would reduce MYC expression and enhance p16 activity. […] These preclinical data identify potentially useful drug combinations for evaluation in drug-resistant MM and reveal potential mechanisms of combined drug sensitivity.
Described herein is the primary MIPE qHTS used to cherrypick compounds. Validated compounds were then further tested for potential synergistic activiy.
[1] Peat TJ, Gaikwad SM, Dubois W, Gyabaah-Kessie N, Zhang S, Gorjifard S, Phyo Z, Andres M, Hughitt VK, Simpson RM, Miller MA, Girvin AT, Taylor A, Williams D, D'Antonio N, Zhang Y, Rajagopalan A, Flietner E, Wilson K, Zhang X, Shinn P, Klumpp-Thomas C, McKnight C, Itkin Z, Chen L, Kazandijian D, Zhang J, Michalowski AM, Simmons JK, Keats J, Thomas CJ, Mock BA. Drug combinations identified by high-throughput screening promote cell cycle transition and upregulate Smad pathways in myeloma. Cancer Lett. 2023 Aug 1;568:216284. doi: 10.1016/j.canlet.2023.216284. Epub 2023 Jun 24. PMID: 37356470; PMCID: PMC10408729.
SEQUENCE No. (e.g., 1, 2, 3, etc.); […] (e.g., Cells, Incubation, Reagent, etc.); VALUE and DESCRIPTION.
1; Cells; 5 uL; white, solid bottom 1536-well Greiner assay plate.
2; Compounds; 23 nL; Kalypsis pin tool (Wako USA) equipped with a 1536-well pin head to transfer to the assay plates.
3; Incubation; 48 hours; 37C incubation.
4; Reagent;5uL; CellTiter Glo (Promega).
5; Detector; 425V; Luminescence; Viewlux PerkinElmer.
NOTES (numbers refer to Sequence numbers above)
1. The cell-based screening methods employed in this study were like those previously published. Briefly, the corresponding myeloma cell lines were screened in 1,536-well plates with 500 cells, 5-uL per well for inhibition of cell viability (assessed by measuring ATP levels with CellTiterGlo).
2. NCATS MIPE 4.0 library of approved and investigational drugs were added using the Kalypsis pin tool. Wells treated with DMSO only for 100% viability and media only for 0% viability were used as controls.
3. The assay plates were covered and incubated for 48 hours in a 37C, 5% CO2 incubator with controlled humidity.
4. After 48 hours, CellTilter-GloTM luminescent substrate mix (Promega) reagent was added to the assay plate and plates we incubated for 5 min at room temperature.
5. Signal was measured as median relative luminescence units on a ViewLux (PerkinElmer) multiplate reader.
[1] Heske CM, Davis MI, Baumgart JT, Wilson K, Gormally MV, Chen L, Zhang X, Ceribelli M, Duveau DY, Guha R, Ferrer M, Arnaldez FI, Ji J, Tran HL, Zhang Y, Mendoza A, Helman LJ, Thomas CJ. Matrix Screen Identifies Synergistic Combination of PARP Inhibitors and Nicotinamide Phosphoribosyltransferase (NAMPT) Inhibitors in Ewing Sarcoma. Clin Cancer Res. 2017 Dec 1;23(23):7301-7311. doi: 10.1158/1078-0432.CCR-17-1121. Epub 2017 Sep 12. PMID: 28899971; PMCID: PMC6636827.
Potency is read from the fitted curve at half-maximal effect.

Row | Compound | Potency
1 | OCCn1cc(-c2cnc3nnn(Cc4ccc5ncccc5c4)c3n2)cn1 | inactive
2 | CNC(=O)c1ccc(C)c(-n2c(C)cc(OCc3ccc(F)cc3F)c(Br)c2=O)c1 | 14.8 µM (active)
3 | Nc1nc2[nH]cc(CCc3ccc(C(=O)N[C@@H](CCC(=O)O)C(=O)O)cc3)c2c(=O)[nH]1 | inactive
4 | CCOc1cc(N2CCC(O)CC2)ccc1Nc1ncc2c(n1)N(C)c1ccccc1C(=O)N2C | 14.8 µM (active)
5 | Cn1cnc2c(F)c(Nc3ccc(Br)cc3Cl)c(C(=O)NOCCO)cc21 | 0.166 µM (active)
6 | O=C1CCC(N2C(=O)c3ccccc3C2=O)C(=O)N1 (stereo not given) | inactive
7 | NNCCc1ccccc1 | inactive
8 | OCCC#Cc1nc(-c2ccc(F)cc2)c(-c2ccncc2)n1CCCc1ccccc1 | 23.5 µM (active)
9 | COc1cccc2cc(-c3nc(C4CCC(C(=O)O)CC4)n4ncnc(N)c34)[nH]c12 (stereo not given) | 1.87 µM (active)
10 | CN(C)c1ccc(C2Nc3ccc4ccccc4c3C3=C2C(=O)CC(C)(C)C3)cc1Br (stereo not given) | inactive
11 | CC1(C)Cc2c(-c3ccccc3)c(-c3ccc(Cl)cc3)c(CC(=O)O)n2C1 | 20.9 µM (active)
12 | C[C@]12CC[C@H](O)CC1=CC[C@@H]1[C@H]2CC[C@]2(C)C(c3cccnc3)=CC[C@H]12 | inactive
13 | O=C1CCc2cc(OCCCCc3nnnn3C3CCCCC3)ccc2N1 | inactive
14 | CS(=O)(=O)c1cccc(CNc2nc(Nc3ccc4c(c3)CCC(=O)N4)ncc2C(F)(F)F)c1 | 7.43 µM (active)
15 | Clc1cccc(Cl)c1NC1=NCCN1 | inactive
16 | NC(=O)C1CCCc2c1[nH]c1ccc(Cl)cc21 (stereo not given) | 16.6 µM (active)
17 | OC(CCN1CCCCC1)(c1ccccc1)C1CC2C=CC1C2 (stereo not given) | inactive
18 | CCc1cc(Nc2nccc(-c3c(-c4ccc(OC)c(C(=O)Nc5c(F)cccc5F)c4)nc4ccccn34)n2)c(OC)cc1N1CCC(N2CCN(S(C)(=O)=O)CC2)CC1 | inactive
19 | CCOC(=O)N[C@@H]1CC[C@@H]2[C@@H](C1)C[C@H]1C(=O)O[C@H](C)[C@H]1[C@@H]2C=Cc1ccc(-c2cccc(F)c2)cn1 | inactive
20 | COCC(=O)NCC=Cc1ccc2ncnc(Nc3ccc(Oc4ccc(C)nc4)c(C)c3)c2c1 | 20.9 µM (active)

Row | Compound | Potency
21 | COc1cc(F)c(F)c(Nc2ccc(I)cc2F)c1NS(=O)(=O)C1(C[C@H](O)CO)CC1 | 14.8 µM (active)
22 | Cc1ccnc(NS(=O)(=O)c2ccc(NC(=O)Nc3ccc(S(=O)(=O)Nc4nccc(C)n4)cc3)cc2)n1 | 4.69 µM (active)
23 | Cc1cc(C=c2sc3nc4ccccc4n3c2=O)c(C)n1-c1ccccc1 | inactive
24 | CC(C)(Sc1ccc(CCN(CCCCC2CCCCC2)C(=O)NC2CCCCC2)cc1)C(=O)O | inactive
25 | NC(=O)c1ccc(-c2nc(-c3ccc4c(c3)OCCO4)c(-c3ccccn3)[nH]2)cc1 | 13.2 µM (active)
26 | CC(C=CC1=C(C)CCCC1(C)C)=CC=CC(C)=CC(=O)O | 14.8 µM (active) and 18.7 µM (active)
27 | O=C(O)COCCN1CCN(C(c2ccccc2)c2ccc(Cl)cc2)CC1 (stereo not given) | inactive
28 | O=c1n(CCCN2CCN(c3cccc(Cl)c3)CC2)nc2ccccn12 | inactive
29 | COc1ccc(-c2ccc3c(N4CCOC[C@H]4C)nc(N4CCOC[C@H]4C)nc3n2)cc1CO | 0.0166 µM (active)
30 | CC(=O)NC(C)c1ccc(Oc2ccc(OC(C)C)cc2)cc1 (stereo not given) | 16.6 µM (active)
31 | Cn1cc(-c2ccc3nnc(C(F)(F)c4ccc5ncccc5c4)n3n2)cn1 | inactive
32 | Cc1c(CCOc2ccc(C(=O)O)cc2)c2cc(Cl)ccc2n1C(c1ccccc1)c1ccccc1 | inactive
33 | C[C@H](NC(=O)Cc1cc(F)cc(F)c1)C(=O)N[C@@H]1C(=O)N(C)c2ccccc2-c2ccccc21 | 5.26 µM (active)
34 | Cc1oncc1C(=O)Nc1ccc(C(F)(F)F)cc1 | inactive
35 | COCCNCCCn1c(C(=O)CF)c(-c2ccc(C)cc2)c2c(N)ncnc21 | 10.5 µM (active)
36 | Cn1cnc([N+](=O)[O-])c1Sc1ncnc2nc[nH]c12 | 11.8 µM (active)
37 | O=C(O)CCc1ccc(NCc2cccc(Oc3ccccc3)c2)cc1 | inactive
38 | CCOC(=O)N1CCC(=C2c3ccc(Cl)cc3CCc3cccnc32)CC1 | inactive
39 | Cc1cccc(-c2[nH]c(C(C)(C)C)nc2-c2ccc3nccnc3c2)n1 | 7.43 µM (active)
40 | CN1CCN(CCCN2c3ccccc3Sc3ccc(C(F)(F)F)cc32)CC1 | 1.48 µM (active)
